Screening results deposited in PubChem BioAssay by National Center for Advancing Translational Sciences (NCATS).
Hits are enriched below; roughly 14% of the tested compounds scored in any of these assays.
Marburg entry inh – blocks Marburg virus binding to or entry into cells; Marburg virus pseudotyped entry inhibition, cell reporter; Potency, µM (doses to about 37.8 µM), without a hit: at the top dose activity change, negative = inhibition, hits mostly inhibitors; 300,000 compounds, 1.8% hits; AID 540276; calls by dose curve; tested in HEK293 cells; also: potency is read from the fitted curve at half-maximal effect
Pf growth 96h – P. falciparum growth inhibition at 96 hour, primary screen for plastid delayed-death inhibitors. P. falciparum luciferase reporter growth, 96 h. 320,000 compounds, 6.9% hits. Potency, µM (doses to about 28.7 µM), without a hit: top-dose activity change, negative = inhibition, hits mostly inhibitors. AID 504834; also: potency is read from the fitted curve at half-maximal effect
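Two parasite generations (96 h, 37 C, 5% CO2) of compound exposure in infected erythrocytes (0.05% parasitemia, 2% hematocrit). Luciferase-reporter P. falciparum; decreased luminescence indicates inhibited growth, aimed at apicoplast-acting delayed death.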
HCV inhibitor – inhibitors of hepatitis C virus infection; Huh7.5.1 HCVcc-Cre infection, luciferase reporter, 44 h; Potency, µM (series often up to 41.8 µM), for the others: top-dose activity change, negative = inhibition, most hits filed as inhibitors; 340,000 compounds, 3.4% hits; also: potency is read from the fitted curve at half-maximal effect
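Infectious HCV cell culture screen: compound-treated cells (1,000/well, pre-plated 4 h) are infected with HCVcc-Cre at roughly 0.5 moi and grown 44 h. Infection is quantified by luciferase signal after 15 min substrate incubation at room temperature.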
HCMV inh – human cytomegalovirus inhibition | AID 1259415 | activity change, negative = inhibition, % at 57.5 µM | 410,000 compounds, 4.5% hits | HFF cells, HCMV-luciferase reporter, 72 h; stronger effect = lower value; in the data active = activity change below about -60%; inconclusive = no clear call, values can overlap the other calls; inactive = above about -39%
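Two compound doses tested in HFFs infected with HCMV-luciferase, MOI 1 PFU/cell, 72 h at 37C. Lysate luminescence read with OneGlo; data normalized against buffer-only and 10uM Salinomycin inhibitor controls.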
Lassa entry inh – inhibitors of Lassa virus binding or cell entry. Lassa virus pseudotype entry inhibition, cell reporter. Potency, µM (series often up to 37.9 µM), inactives show top-dose activity change, negative = inhibition, most hits filed as inhibitors. 300,000 compounds, 1.2% hits. AID 540256; calls by dose curve; tested in HEK293 cells; also: potency is read from the fitted curve at half-maximal effect; nearly all actives have a fitted effect of over 50% in size
Pf growth 48h – inhibits P. falciparum growth in the first generation, 48 h; AID 504832; P. falciparum luciferase growth in erythrocytes, 48 h; 310,000 compounds, 5.9% hits; Potency, µM (titrated, usually from 28.7 µM), for inactives: at the highest dose activity change, negative = inhibition, usual class: inhibitors; also: potency is read from the fitted curve at half-maximal effect
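Here the parasites carry a stable luciferase gene and grow inside erythrocytes in Albumax-based RPMI medium with compound for one erythrocytic cycle. Activity is scored as loss of luminescent signal.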
* hit, by the source's call; ? = inconclusive; . = not tested or not shown; ! = not active in a repeat; [ ] = another dose, or the depositor's remark. Unless noted, calls follow the shape of the dose curve; as a rule, active = well fitted inhibition curve with a large enough effect; inconclusive = small, poorly fitted or top-dose-only effect, or another doubt; inactive = no such curve, though single readings can be large or run the other way. % is scaled to controls: 0 for no effect and ±100 for the full control effect.

SMILES | Marburg entry inh | Pf growth 96h | HCV inhibitor | HCMV inh | Lassa entry inh | Pf growth 48h
CCOc1ccc(NS(=O)(=O)c2ccc(NC(=O)C3CCCO3)cc2)cc1 (stereo not drawn) | -22.7% | . | ? | 2.6 | 8.91µM* | -3.1%
COc1cccc(NC(=S)N(CCCN2CCOCC2)C(C)c2cc3cccc(OC)c3o2)c1 (stereo not drawn) | . | 2.08µM* | -5.7% | 14.0 | . | ?
Cc1ccc(N/C(SCc2ccccc2C)=C(/C#N)C(=O)NCc2ccco2)cc1C | ? | ? | ? | -18.3 | ? | ?
CCc1ccccc1NC(=O)N1CCC(NC(=O)C(Cc2ccc(OC)c(OC)c2)NC(C)=O)CC1 (stereo not drawn) | -8.9% | 11.7µM* | 16.0% | -33.5 | 3.8% | ?
CC(=O)n1c2ccccc2c2c1c1ccccc1n2C | -11.6% | -5.2% | 2.24µM* | 66.0 | 4.0% | 55.3%
COc1ccc(OC)c(-c2cc(C3CCN(C(=O)OC(C)(C)C)CC3)[nH]n2)c1 | ? | 10.4µM* | -4.6% | 39.6 | ? | ?
CN(CC(=O)NCc1ccc(Cl)cc1)S(=O)(=O)c1ccc2c(c1)c(=O)n(C)c(=O)n2C | -0.4%[46.1 µM] | . | . | -8.8 | 13.9%[46.1 µM] | .
O=C1Nc2ccccc2/C1=C\c1cccn1-c1ccc(OC(F)(F)F)cc1 | -28.6% | -17.5% | 0.562µM* | -21.6 | -0.3% | ?
COc1cc(OC)cc(C(=O)NCC(=O)NCCN2C(=O)S/C(=C\c3ccccc3Cl)C2=O)c1 | . | ? | 10µM* | -0.4 | . | ?
CC(C)(C)c1cc(/C=C2\NC(=O)NC2=O)cc(C(C)(C)C)c1O | . | 199.6% | ? | -82.8* | . | ?
C/C(=N\NC(=S)NC1CCCCC1)c1ccc(Cl)c(Cl)c1 | . | 4.15µM* | -0.6% | -14.5 | . | 2.33µM*
COCCn1nnnc1C(c1cccs1)N1CCN(c2cc(C)ccc2C)CC1 (stereo not drawn) | 16.4µM*! | ? | 5.3% | -8.1 | ? | 13.1µM*
Cc1ccnc(NC(=O)c2ccc([N+](=O)[O-])s2)c1 | . | 7.38µM* | 3.55µM* | 27.6 | . | ?
O=C(CCNS(=O)(=O)c1ccccc1)NCCCSc1ccccc1 | 15.0% | -26.4% | -26.6% | -3.6 | -1.8% | -18.6%
Cc1cccc(Cn2c(CNS(=O)(=O)c3ccc4c(c3)CCCC4)nc3cccnc32)c1 | . | . | . | -35.8 | 17.9%[46.1 µM] | .
Cc1cc(/C=N/NC(N)=S)c(C)n1-c1ccc(Br)cc1 | ? | 20.2% | -8.4% | 11.2 | ? | ?
COc1ccccc1OCc1nnc(SCC(=O)Nc2ccc(N3CCOCC3)cc2)n1C | 1.1%[46.1 µM] | -1.2% | -20.5% | -1.2 | . | -3.9%
Cc1nc2ccccc2c(=O)n1Cc1ccco1 | . | -29.1% | ? | -2.0 | . | 15.7%
COc1ccc(OC)c(NC(=O)CCCSc2ccccc2)c1 | -3.8%[46.1 µM] | 10.5% | ? | -25.3 | 5.0% | ?
O=C(O)c1cccc(NS(=O)(=O)c2ccc3c(c2)C(=O)c2ccccc2C3=O)c1 | . | -17.7% | 24.7% | ? | . | 24.2%
CCCn1nc(NC(=O)COC)c2cc3cccc(C)c3nc21 | . | 15.4% | 11.2µM* | -12.8 | . | -0.7%
O=C(CSc1nc(-c2ccccc2)nc2c1Cc1ccccc1O2)N1CCCCC1 | 1.5%[46.1 µM] | . | . | 16.5 | -13.0%[46.1 µM] | .
Cc1ccc(S(=O)(=O)NCC(=O)OCc2ccccc2Br)cc1 | 2.1%[46.1 µM] | 9.28µM* | 24.3% | -19.9 | 13.5%[46.1 µM] | 39.5%
COc1cc(NC(=O)Cn2cnc3sc(C)c(S(=O)(=O)N4CCC(C)CC4)c3c2=O)cc(OC)c1OC | 0.1%[46.1 µM] | . | . | 1.9 | 12.7%[46.1 µM] | .
CNC(C)C(=O)NC(C(=O)N1CCCC1C(=O)Nc1ccc2ncccc2c1)C(C)C (stereo not drawn) | . | 10.8% | 0.9% | -36.6 | . | 41.4%
SMILES | Marburg entry inh | Pf growth 96h | HCV inhibitor | HCMV inh | Lassa entry inh | Pf growth 48h
O=C(NCc1ccccc1F)c1cccc(S(=O)(=O)N2CCCCCC2)c1 | . | ? | ? | -21.9 | . | ?
O=C1NC(=S)NC(=O)C1=Cc1ccc(Br)s1 | . | ? | ? | -100.5* | . | 4.7%
COc1ccc(-c2ccc(CNCCCSc3nnnn3C)o2)cc1Cl | -18.2%[46.1 µM] | . | . | -13.7 | 3.4%[46.1 µM] | .
CN(CC(=O)Nc1cccnc1)S(=O)(=O)c1ccc(Br)cc1 | ? | 1.5% | 28.0% | 20.1 | 2.2% | -1.4%
COc1ccc(OC)c(C2=NOC(C(=O)NCc3cccs3)C2)c1 (stereo not drawn) | . | 0.37µM* | -3.6% | -2.6 | . | 7.2%
CCOC(=O)C1=C(CCl)NC(=O)N(C(C)=O)C1c1ccccc1 (stereo not drawn) | -21.7%[14.2 µM] | . | . | . | ? | .
C[C@H](O)[C@@H]1C(=O)N2CCc3c([nH]c4cccc(-c5ccccc5)c34)[C@@H]2C[C@@H]1N(C)C(=O)NC1CCCCC1 | . | . | . | 55.3 | . | .
Oc1ccc(Br)cc1CNc1cnc2ccccc2c1 | . | 11.7µM* | ? | 19.4 | . | ?
Cc1cc(C)c2c(N)c(C(=O)c3ccc(Cl)cc3Cl)sc2n1 | ? | 35.0% | 9.1% | 3.3 | ? | 13.1µM*
COc1ccc(C(C(=O)NCC2CCCO2)N(Cc2cccs2)C(=O)c2snc(C(N)=O)c2N)cc1 (stereo not drawn) | 3.16µM* | ? | ? | -101.3* | ? | ?
CCOC(=O)CSc1nc2ccc(NC(=O)c3ccc(C)cc3)cc2s1 | 4.9%[46.1 µM] | . | . | 15.2 | 19.4%[46.1 µM] | .
COc1ccc(N2CCN(C(=O)COc3ccc4ccccc4c3)CC2)cc1 | 14.5% | 9.28µM* | -8.6% | -7.4 | -0.9% | 3.6%
CCN(C(=O)CN1C(=O)S/C(=C\c2cccc(Cl)c2)C1=O)C1CCS(=O)(=O)C1 (stereo not drawn) | . | 11.7µM* | -15.0% | -28.9 | . | ?
O=C(O)CCN1C(=O)c2ccc(NC(=O)CCc3ccccc3)cc2C1=O | . | 11.7µM* | 0.0% | 44.6 | . | -1.5%
COc1ccc(CN2C3CCCC2CC(NC(=O)Nc2ccccc2)C3)cc1 (stereo not drawn) | ? | ? | -23.0% | -9.2 | -11.2% | 10.4µM*
O=C(NCc1ccco1)c1cc2nc(C3CC3)cc(C(F)(F)F)n2n1 | 1.1%[46.1 µM] | . | -15.6% | 10.0 | 3.55µM* | -6.0%
CC(=O)N1c2ccc(S(=O)(=O)NCC3CCC(C(=O)Nc4ccc(C)cn4)CC3)cc2CC1C (stereo not drawn) | ? | ? | ? | -62.5* | ? | ?
OC(CNC1CCCc2ccccc21)COc1ccc2ccccc2c1 (stereo not drawn) | ? | ? | -5.9% | 0.3 | -1.9% | ?
Cc1cc(NC(=O)CSCC(=O)Nc2ccccc2Oc2ccccc2)no1 | 2.82µM* | -19.7% | ? | -37.5 | ? | -4.8%
COc1cc(NC(=O)c2cccc(Br)c2)nc(OC)n1 | ? | 2.94µM* | -22.1% | 27.2 | ? | 186.7%
Cc1ccc(-c2nn(-c3ccccc3)cc2/C=C(\C#N)c2cccc(C#N)c2)o1 | 10.0% | . | ? | . | ? | 11.7µM*
C/C(=N\Nc1nc2ccccc2[nH]1)c1ccc(N2CCOCC2)cc1 | ? | 1.65µM* | ? | 99.9 | 10µM* | 4.15µM*
COc1ccc2c(c1OC)C(=O)N1c3ccccc3N=C(c3ccc([N+](=O)[O-])cc3)CC21 (stereo not drawn) | -14.0% | -0.5% | 1.3% | ? | -13.7% | 2.62µM*
